Structures are written as SMILES. Activity calls are given as the source filed them. The rule behind the calls is not given here.

Results on 40 compounds are retold here after PubChem BioAssay.

The target of the assay is Pantothenate synthetase (Mycobacterium tuberculosis (strain ATCC 25618 / H37Rv)) (UniProt P9WIL5). The experiment in a line: Recombinant Mtb pantothenate synthetase (PanC) inhibitors, coupled enzyme, confirmatory (AID 375).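 Note: 0% = full reaction with vehicle and 100% = no enzyme background.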 As to conditions: coupled enzyme assay; at 10 µM, hits give high values.
Chain of Pantothenate synthetase (Mycobacterium tuberculosis (strain ATCC 25618 / H37Rv)) (P9WIL5 whole entry, looked up): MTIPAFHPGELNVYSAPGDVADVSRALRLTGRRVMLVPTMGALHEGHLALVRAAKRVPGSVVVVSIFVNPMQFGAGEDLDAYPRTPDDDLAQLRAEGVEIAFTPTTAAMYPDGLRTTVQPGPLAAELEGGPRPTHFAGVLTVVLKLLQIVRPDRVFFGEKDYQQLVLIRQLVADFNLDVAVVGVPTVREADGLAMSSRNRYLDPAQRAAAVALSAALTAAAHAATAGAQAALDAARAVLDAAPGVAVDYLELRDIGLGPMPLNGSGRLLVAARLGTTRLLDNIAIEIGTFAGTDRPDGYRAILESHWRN
As usually defined, the inhibition is the share of the control response that was lost under treatment. Take `Cc1ccc(OCCN2CCN(C(=O)CCC(=O)Nc3nnc(C)s3)CC2)cc1`: the inhibition is 1% (inactive).

`CCOc1ccccc1C1NC(=O)NC(C)=C1C(=O)OC1CCCC1C` (stereo not given): the inhibition was 2% (inactive).

For `CCOC(=O)C1CCCN(C(=O)c2cccs2)C1` (stereo not given), the inhibition is 8% (inactive).

Turning to `Cn1c(=O)[nH]c(=O)c2c1nc(CN1CCN(c3cccc(Cl)c3)CC1)n2CCc1ccccc1`, the inhibition is 4% (inactive).

Turning to `CCOC(=O)c1sc(=NC(=O)c2ccc(OC)c(OC)c2)n(C)c1C`, the inhibition is 2% (inactive).

With `Cn1nc(C(=O)NC2CCCCCC2)ccc1=O`, the inhibition was 0% (inactive).

For the compound `Cc1ccc(CCC(=O)Nc2ccc(S(N)(=O)=O)cc2)o1`, the inhibition was 1% (inactive).

Turning to `CN1CCc2c(sc3c2c(=O)n(-c2cccc(Cl)c2)c2nncn32)C1`, the inhibition was 0% (inactive).

Consider `CCCS(=O)(=O)NCCc1cc2cc(C)c(C)cc2[nH]c1=O`, for which the inhibition is 0% (inactive).

For `O=C(c1cccnc1NCc1ccccc1)N1CCOCC1`, the inhibition was 0% (inactive).

Regarding `O=C(O)CN1C(=O)C2(OCCCO2)c2ccccc21`, the inhibition was 0% (inactive).

As for `CC(C)Cn1c(CN2CCN(c3ccccc3F)CC2)nc2c1c(=O)[nH]c(=O)n2C`, the inhibition is 0% (inactive).

As to `Cc1ccc2nc(-c3ccc4c(c3)OCCO4)cc(C(=O)O)c2c1`, the inhibition is 0% (inactive).

Take `Cc1ccc(-n2c3c(cc(C(=O)NC4CCSC4=O)c2=O)C(=O)CC(C)(C)C3)cc1` (stereo not given): the inhibition was 0% (inactive).

On to `O=C(CN1CCC(n2nnc3ccccc32)CC1)Nc1ccc2c(c1)CCC2`, for which the inhibition is 0% (inactive).

For `Cn1cccc1Cc1nnc(SCC(=O)NCC2CCCO2)n1-c1ccc(F)cc1` (stereo not given), the inhibition is 0% (inactive).

On to `Cc1cccc(NC(=O)CCN2CCN(C/C=C/c3ccccc3)CC2)c1`, for which the inhibition is 0% (inactive).

For the compound `O=C(NCc1cccs1)C1CC(c2ccccc2O)=NO1` (stereo not given), the inhibition is 5% (inactive).

With `COCCNC(=O)C(C)N(c1ccc(Oc2ccccc2)cc1)S(C)(=O)=O` (stereo not given), the inhibition is 0% (inactive).

As to `CCc1cc2ccc(C)cc2nc1SCC(=O)N1CCN(C(=O)c2ccco2)CC1`, the inhibition is 0% (inactive).

As to `CCCCOc1ccccc1NC(=O)c1ccco1`, the inhibition is 0% (inactive).

Consider `Cc1nn(C)c(C)c1CNC(=O)c1cc2n(n1)C(C(F)(F)F)CC(c1cccs1)N2` (stereo not given), for which the inhibition was 7% (inactive).

As to `Cc1ccc(-c2nn[nH]n2)cc1`, the inhibition is 0% (inactive).

As to `CCC(=O)Oc1ccc(C/C(=N\O)c2ccc(O)cc2O)o1`, the inhibition was 0% (inactive).

Regarding `Nc1c(N2CCCCC2)c(=O)[nH]c(=O)n1-c1ccccc1`, the inhibition is 0% (inactive).

Take `CCOC(=O)C1CCCN(c2c(N3CCN(c4ccccn4)CC3)c(=O)c2=O)C1` (stereo not given): the inhibition was 2% (inactive).

Consider `O=C(Nc1nc(-c2ccccc2)cs1)C1CCCCN1S(=O)(=O)c1ccccc1` (stereo not given), for which the inhibition was 1% (inactive).

Consider `c1ccc2c(c1)CNc1ccccc1C2`, for which the inhibition was 0% (inactive).

On to `COc1cccc(-n2c(C)nc3c(cnn3-c3ccc(C)cc3)c2=O)c1`, for which the inhibition is 3% (inactive).

As to `O=C(O)c1cccc(NC(=O)C2C3C=CC(C3)C2C(=O)OCC(F)(F)C(F)F)c1` (stereo not given), the inhibition is 5% (inactive).

As for `COCCn1c(SCC(=O)Nc2nnc(C)s2)nnc1-c1ccncc1`, the inhibition is 7% (inactive).

Regarding `COc1ccc2[nH]c(=O)c(CN(Cc3cccs3)S(=O)(=O)c3cccc4nsnc34)cc2c1`, the inhibition was 0% (inactive).

For the compound `COC(=O)C(C)Oc1ccc2c3c(c(=O)oc2c1)CCCCC3` (stereo not given), the inhibition is 2% (inactive).

On to `Cc1ccccc1OCCN1C(=O)NC2(CCc3ccccc32)C1=O` (stereo not given), for which the inhibition is 8% (inactive).

For `CCCSC1=C(C#N)C(c2cc(OC)ccc2OC)CC(=O)N1` (stereo not given), the inhibition was 14% (inactive).

On to `N#Cc1c(N)nc2c(c1-c1ccncc1)CCCCC2`, for which the inhibition was 8% (inactive).

For `O=C(CN(C1CCCCC1)S(=O)(=O)c1ccccc1)NCc1cccnc1`, the inhibition was 0% (inactive).

With `O=C(c1cccc2ccccc12)N1CCC(N2CCN(c3ccccc3)CC2)CC1`, the inhibition is 0% (inactive).

For the compound `COc1ccc(S(=O)(=O)NCc2ccc(C(=O)O)cc2)cc1`, the inhibition is 0% (inactive).

For the compound `Nc1nc(Cl)nc2c1ncn2[C@H]1C[C@H](O)[C@@H](CO)O1`, the inhibition is 0% (inactive).
